Experimental findings from PubChem BioAssay (EPA / NIEHS) are described below.

Inconclusive results are not listed. Active and inactive are the calls of the source. Rule for the calls: active = hit-call score of the fitted dose curve at least 0.9, where 1 is the maximum; inconclusive = response in the unintended direction; inactive = score below 0.9.

Broad substrate specificity ATP-binding cassette transporter ABCG2 (Homo sapiens), sequence (Q9UNQ0 whole entry, looked up): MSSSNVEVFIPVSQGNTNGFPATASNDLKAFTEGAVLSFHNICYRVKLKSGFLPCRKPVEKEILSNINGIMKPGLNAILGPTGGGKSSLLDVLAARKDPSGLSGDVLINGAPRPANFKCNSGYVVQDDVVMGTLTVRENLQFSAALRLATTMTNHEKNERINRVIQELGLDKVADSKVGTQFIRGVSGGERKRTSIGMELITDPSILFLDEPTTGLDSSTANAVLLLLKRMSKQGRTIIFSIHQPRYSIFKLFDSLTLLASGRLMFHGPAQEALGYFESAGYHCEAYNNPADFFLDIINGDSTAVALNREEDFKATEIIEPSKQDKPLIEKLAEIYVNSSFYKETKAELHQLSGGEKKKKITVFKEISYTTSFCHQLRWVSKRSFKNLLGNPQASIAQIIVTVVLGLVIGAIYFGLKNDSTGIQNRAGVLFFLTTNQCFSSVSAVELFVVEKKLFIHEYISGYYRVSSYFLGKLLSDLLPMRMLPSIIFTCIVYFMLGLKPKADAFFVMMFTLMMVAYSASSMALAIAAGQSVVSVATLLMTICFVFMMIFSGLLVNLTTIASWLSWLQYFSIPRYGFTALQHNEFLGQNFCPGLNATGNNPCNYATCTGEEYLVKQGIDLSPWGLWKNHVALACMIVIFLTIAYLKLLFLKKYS

Read-out in the assay: Broad substrate specificity ATP-binding cassette transporter ABCG2 (Homo sapiens) (UniProt Q9UNQ0)
As to the kind of experiment: CLD_ABCG2_6hr: CellzDirect (CLD) Gene Expression Assay for ABC Transporter (ABCG2) at 6 hours (AID 2283660). Here is the method:
CLD_6hr is a cell-based, multiplexed-readout assay that uses hepatocyte, a human liver primary cell, with measurements taken at 6 hours after chemical dosing in a 96-well plate.CLD_ABCG2_6hr is one of 16 assay component(s) measured or calculated from the CLD_6hr assay. It is designed to make measurements of mRNA induction, a form of inducible reporter, as detected with chemiluminescence signals by Quantitative Nuclease Protection Assay (qNPA) technology.Data from the assay component CLD_ABCG2_6hr was analyzed at the endpoint, CLD_ABCG2_6hr, in the positive analysis fitting direction relative to DMSO as the negative control and baseline of activity. Using a type of inducible reporter, gain-of-signal activity can be used to understand changes in the reporter gene as they relate to the gene ABCG2. Furthermore, this assay endpoint can be referred to as a primary readout. To generalize the intended target to other relatable targets, this assay endpoint is annotated to the transporter intended target family, where subfamily is ABC transporter.
Human hepatocyte cultures were treated daily for two consecutive days with fresh dosing solutions containing appropriate concentrations of the 320 ToxCast chemicals (chemical identities were blinded to CellzDirect and other ToxCast collaborators), vehicle control (0.2% DMSO), and positive control inducers as summarized in Table 1. Due to the large number of treatment groups and chemicals examined, the ToxCast chemicals were divided into two groups (spanning two independent cultures of hepatocytes from separate donor preparations (Hu778: ToxCast plates 1 and 2; Hu776: ToxCast plates 3 and 4). Each preparation of human hepatocyte cultures was treated with respective vehicle control, medium only control, set of six positive controls/reference chemicals for the five hepatic receptor pathways, and a subset of eight of the ToxCast chemicals (indoxacarb, pyrithiobac-sodium, norflurazon, cyhalofop-butyl, methomyl, thiram, acetochlor, and propiconazole). These replicate data, coupled with internal replicates designed within the blinded ToxCast chemical library, provided additional data to evaluate interindividual differences between hepatocyte preparations and their potential impact on chemical profiles.Cell morphology and integrity were evaluated using phase-contrast microscopy as an indicator of hepatocyte cell health (Tyson & Green, 1987). Cultures for each treatment group (i.e., media, vehicle [0.2% DMSO], positive control inducers [multiple concentrations], and the ToxCast chemicals [multiple concentrations]) were observed and cell morphology was assessed relative to vehicle control cultures at each harvest time point (0, 6, 24, or 48 h). […] Images were evaluated at the conclusion of the study to assess changes in cell integrity and account for the effects of chemical exposure on uncharacteristic changes in concentration-dependent gene expression profiles. The results from these determinations of apparent cytotoxicity were annotated (yes/no) alongside the corresponding qNPA data for reference.At the conclusion of each treatment period, hepatocyte cultures (96-well) were washed with 1 volume of HBSS, lysed by addition of 25 ul ArrayPlate lysis buffer (HTG, Tucson, AZ), and 70 ul/well of Denaturation Oil, denatured by incubation at 95C for 10 min, and frozen at approximately -70C until analysis by nuclease protection assay (qNPA) (Roberts et al., 2007). For qNPA analysis, cell lysates were thawed at 50C for approximately 30 min, qNPA probes were added, and samples were incubated at 95C for 10 min to begin the detection process by denaturing the target RNA, dissociating the duplexes and secondary structure hybridization. At the conclusion of the hybridization period, S1 nuclease reagent was added to each sample to digest all nonprotected nucleotides at 50C for 60-90 min. […]
As to `Oc1ccc(Cl)cc1Cc1ccccc1`, the call was inactive.

Regarding `CC(C)N(C(=O)COc1nnc(C(F)(F)F)s1)c1ccc(F)cc1`, the call was inactive.

With `O=[N+]([O-])/N=C1\NCCN1Cc1ccc(Cl)nc1`, the result was inactive.

For the compound `COC(=O)c1ccccc1S(=O)(=O)NC(=O)N(C)c1nc(C)nc(OC)n1`, the outcome was inactive.

Consider `O=[N+]([O-])c1c(Cl)c(Cl)c(Cl)c(Cl)c1Cl`, for which the result was inactive.

As to `CC(C)(C)C(O)/C(=C\c1ccc(Cl)cc1Cl)n1cncn1` (stereo not drawn), the outcome was inactive.

Take `N#CN`: the compound was called inactive.

In the case of `CN1CSC(=S)N(C)C1`, the outcome was inactive.

As to `O=C(O)C(F)(F)C(F)(F)C(F)(F)C(F)(F)C(F)(F)C(F)(F)C(F)(F)F`, the result was inactive.

As to `CCc1ccc(C(=O)NN(C(=O)c2cc(C)cc(C)c2)C(C)(C)C)cc1`, the outcome was inactive.

For `CC1(c2ccc(Oc3ccccc3)cc2)OC(=O)N(Nc2ccccc2)C1=O` (stereo not drawn), the result was inactive.

For `CCCN(CCC)c1c([N+](=O)[O-])cc(C(F)(F)F)cc1[N+](=O)[O-]`, the compound was classed as inactive.

In the case of `CC[C@H](C)[C@H]1O[C@]2(C=C[C@@H]1C)C[C@@H]1C[C@@H](C/C=C(\C)[C@@H](O[C@H]3C[C@H](OC)[C@@H](O[C@H]4C[C@H](OC)[C@@H](O)[C@H](C)O4)[C@H](C)O3)[C@@H](C)/C=C/C=C3\CO[C@@H]4[C@H](O)C(C)=C[C@@H](C(=O)O1)[C@]34O)O2` (tested in a mixture with another compound), the compound was called inactive.

Regarding `CCOc1nc(NC)nc(NC(=O)NS(=O)(=O)c2ccccc2C(=O)OC)n1`, the compound was classed as inactive.

As to `O=C(O)COc1ccc(Cl)cc1Cl`, the compound was called inactive.

For `O=S1OCC2C(CO1)C1(Cl)C(Cl)=C(Cl)C2(Cl)C1(Cl)Cl` (stereo not drawn), the outcome was inactive.

Turning to `O=C(O)CCCOc1ccc(Cl)cc1Cl`, the outcome was inactive.

Take `COC(=O)c1ccccc1CS(=O)(=O)NC(=O)Nc1nc(OC)cc(OC)n1`: the outcome was inactive.

Consider `CCC(C)Nc1c([N+](=O)[O-])cc(C(C)(C)C)cc1[N+](=O)[O-]` (stereo not drawn), for which the compound was called inactive.

Take `O=C1c2ccccc2C(=O)N1SC(Cl)(Cl)Cl`: the call was inactive.

For the compound `CC(C)(C)C(O)C(Oc1ccc(Cl)cc1)n1cncn1` (stereo not drawn), the compound was called inactive.

`OCCOc1ccccc1`: the compound was classed as inactive.

As to `CCS(=O)(=O)c1cccnc1S(=O)(=O)NC(=O)Nc1nc(OC)cc(OC)n1`, the compound was called inactive.

As to `COc1cc(OC)nc(NC(=O)NS(=O)(=O)c2cc(NC=O)ccc2C(=O)N(C)C)n1`, the compound was called inactive.

As for `CC(C)OC(=O)Nc1cccc(Cl)c1`, the result was inactive.

Turning to `CC1(C)C(C=C(Cl)Cl)C1C(=O)OC(C#N)c1ccc(F)c(Oc2ccccc2)c1` (stereo not drawn), the result was inactive.

As to `COP(=S)(OC)Oc1ccc([N+](=O)[O-])cc1`, the call was inactive.

Regarding `CCC(C)(C)C(=O)OC1=C(c2ccc(Cl)cc2Cl)C(=O)OC12CCCCC2`, the compound was called inactive.

Regarding `N#Cc1c(Cl)c(Cl)c(Cl)c(C#N)c1Cl`, the AC50 was 20 µM (active).

On to `CNC(=O)Oc1ccccc1OC(C)C`, for which the compound was called inactive.

In the case of `CCOCN(C(=O)CCl)c1c(C)cccc1CC`, the call was inactive.

As for `CNC(=O)Oc1cccc(N=CN(C)C)c1`, the compound was called inactive.

Take `ClC1C(Cl)C(Cl)C(Cl)C(Cl)C1Cl` (stereo not drawn): the call was inactive.

Regarding `COP(=O)(OC)OC=C(Cl)Cl`, the compound was classed as inactive.

Regarding `CCC(C)(NC(=O)c1cc(Cl)c(C)c(Cl)c1)C(=O)CCl` (stereo not drawn), the compound was classed as inactive.

`C[C@H]1[C@H](c2ccc(Cl)cc2)SC(=O)N1C(=O)NC1CCCCC1`: the call was inactive.

Regarding `CNC(=O)/C=C(\C)OP(=O)(OC)OC`, the result was inactive.

In the case of `Clc1ccccc1-c1nnc(-c2ccccc2Cl)nn1`, the compound was called inactive.
